Test [1] has as its target Nucleoli Translocation, AR (gene 367) (UniProt P10275). As to the kind of experiment: UPITT_HCI_U2OS_AR_TIF2_Nucleoli_Antagonist: University of Pittsburgh U2OS Androgen Receptor-Transcriptional Intermediary Factor 2 (AR-TIF2) Antagonism High Content Imaging Assay for Nucleoli Translocation (AID 2283997). In outline:
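An antagonist-mode imaging screen: engineered U2OS (AR-RFP, TIF2-GFP) exposed to 20 uM compound, 0.2% DMSO. Activity reflects nucleolar red fluorescence change relative to DHT baseline.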

Test [2] shares this target. As to the kind of experiment: UPITT_HCI_U2OS_AR_TIF2_Nucleoli_Agonist: University of Pittsburgh U2OS Androgen Receptor-Transcriptional Intermediary Factor 2 (AR-TIF2) Agonism High Content Imaging Assay for Nucleoli Translocation (AID 2283998). In outline: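 Nucleolar translocation of AR-RFP, with TIF2-GFP coexpressed in human osteosarcoma U2OS, imaged by high-content fluorescence. Compounds tested singly at 20 uM final, confirmed in triplicate, then titrated 0.195–50 uM final; gain-of-signal relative to DMSO.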

Test [3] concerns the target Ratio of Nucleoli Translocation and Cytoplasm, AR (gene 367) (UniProt P10275). As to the kind of experiment: UPITT_HCI_U2OS_AR_TIF2_Nucleoli_Cytoplasm_Ratio_Antagonist: University of Pittsburgh U2OS Androgen Receptor-Transcriptional Intermediary Factor 2 (AR-TIF2) Antagonism High Content Imaging Assay for Ratio of Nucleoli Translocation and Cytoplasm (AID 2283999).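 Note: antagonists lower the DHT-driven ratio of nucleolar to cytoplasmic red signal.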 In outline:
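High-content imaging of red fluorescence ratio, nucleoli versus cytoplasm, in U2OS expressing AR-RFP and TIF2-GFP, fitted relative to DHT. Compounds tested once at 20 uM final, then 0.195 to 50 uM final in serial dilution.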

For test [4] the target is unchanged. The experiment in a line: UPITT_HCI_U2OS_AR_TIF2_Nucleoli_Cytoplasm_Ratio_Agonist: University of Pittsburgh U2OS Androgen Receptor-Transcriptional Intermediary Factor 2 (AR-TIF2) Agonism High Content Imaging Assay for Ratio of Nucleoli Translocation and Cytoplasm (AID 2284000).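 Note: hits raise the red nucleolar to cytoplasm ratio above vehicle.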 In outline: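 Primary screen at 20 uM final (0.2% DMSO), then triplicate confirmation and dose-response from 0.195 to 50 uM final (0.5% DMSO). Cells: U2OS with AR-RFP and TIF2-GFP. Endpoint is the nucleoli/cytoplasm red-fluorescence ratio, gain-of-signal vs DMSO.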

The nature of test [5]: TOX21_TR_RXR_BLA_Agonist_Followup_viability: Viability Assessment in the Tox21 Thyroid Hormone Receptor beta Retinoid X Receptor alpha (RXRa) Agonism Beta-lactamase (BLA) Follow-Up Assay (AID 2283970). In outline: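 CellTiter-Glo ATP luciferase read-out of cell viability, multiplexed with the beta-lactamase reporter run. RXRa-bla HEK293T cells in charcoal-stripped serum medium were exposed 16 h at 37C; data fitted both directions relative to DMSO.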

Test [6] is described as follows: CCTE_Harrill_HTTr_Viability_MCF7: CCTE's 6-hour Cell Viability Assessment for the High-Throughput Transcriptomics (HTTr) Platform, in MCF-7 cells cultured in DMEM + 10% fetal bovine serum, Harrill Lab (AID 2284010; active = hit-call score of the fitted dose curve at least 0.9, where 1 is the maximum; inactive = score below 0.9). In outline:
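Propidium iodide exclusion, imaged by high-content analysis, gauged viability after a six-hour exposure across eight concentrations. Cells were MCF-7 grown in DMEM with 10% fetal bovine serum; fits run in both directions against DMSO.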

Test [7] in a line: CCTE_Shafer_MEA_acute_spike_number: CCTE's Neural Acute Assay for Total Number of Spikes, Shafer Lab (AID 2284008; active = hit-call score of the fitted dose curve at least 0.9, where 1 is the maximum; inactive = score below 0.9;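 note: curve fitted for decrease in spike count so AC50 reflects inhibitors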). In outline:
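Total spike count from 40 min recordings before and during compound exposure (0.03-40 uM), given as per-well percent change. Cortical cultures from rat, DIV 13 or 15, 37 C; adaptive detection threshold 8x rms noise.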

Test [8] in a line: CCTE_Shafer_MEA_acute_firing_rate_mean: CCTE's Neural Acute Assay for Mean Firing Rate, Shafer Lab (AID 2284009; active = hit-call score of the fitted dose curve at least 0.9, where 1 is the maximum; inactive = score below 0.9;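 note: analyzed for loss of signal so actives lower firing rate relative to DMSO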). The method, then:
CCTE_Shafer_MEA_acute assay is conducted using Axion Biosystems 48 well microelectrode array (MEA) plates and Maestro recording system. Each well of the MEA plate contains a grid of 16 microelectrodes embedded in the culture surface. Electrically active cells, such as neurons, can be cultured over the electrodes, and electrical activity in these cells can be recorded extracellularly. The spontaneous firing of neurons is captured from each electrode on a microsecond timescale providing both temporally and spatially precise data. […] The CCTE_Shafer_MEA_acute assay uses primary cultures of rat cortical neurons. […] The recordings before and after chemical treatment are used to calculate a percent change in the mean firing rate in each well.Data from the assay component CCTE_Shafer_MEA_acute_firing_rate_mean was analyzed into 1 assay endpoint. This assay endpoint, CCTE_Shafer_MEA_acute_firing_rate_mean, was analyzed in the negative analysis fitting direction relative to DMSO as the negative control and baseline of activity. […]
Spontaneous activity in the cortical cultures was recorded using an Axion Biosystems Maestro 768 channel amplifier and Axion Integrated Studios (AxIS) v1.8 (or later) software. […] Any electrodes with rms noise levels greater than 5 uV were grounded (e.g., no data were recorded). […] Baseline activity (40 min) was recorded before the addition of each compound. […]

For test [9], the system named is DIO1 (gene 1733). As to the kind of experiment: CCTE_GLTED_hDIO1: CCTE's human Deiodinase 1 (DIO1) Inhibition Assay, Great Lakes Toxicology and Ecology Division (GLTED) Lab (AID 2283987).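 Note: isolated human DIO1 enzyme in a cell-free setup rather than cells; enzyme activity read as free iodide liberated from substrate via Sandell-Kolthoff colorimetry.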 In outline:
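Inhibition read as reduced iodide release: after 3 h of human DIO1 with chemical, free iodide is quantified colorimetrically (Sandell-Kolthoff cerium/arsenic reaction). Triplicate plates, DMSO baseline.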

These results are taken from PubChem BioAssay (EPA / NIEHS).

Results filed as inconclusive are left out. Activity calls are given as the source filed them. Rule for the calls, unless noted: active = hit-call score of the fitted dose curve at least 0.9, where 1 is the maximum; inconclusive = response in the unintended direction; inactive = score below 0.9.

Sequence of Nucleoli Translocation, AR (gene 367) (P10275 whole entry, looked up): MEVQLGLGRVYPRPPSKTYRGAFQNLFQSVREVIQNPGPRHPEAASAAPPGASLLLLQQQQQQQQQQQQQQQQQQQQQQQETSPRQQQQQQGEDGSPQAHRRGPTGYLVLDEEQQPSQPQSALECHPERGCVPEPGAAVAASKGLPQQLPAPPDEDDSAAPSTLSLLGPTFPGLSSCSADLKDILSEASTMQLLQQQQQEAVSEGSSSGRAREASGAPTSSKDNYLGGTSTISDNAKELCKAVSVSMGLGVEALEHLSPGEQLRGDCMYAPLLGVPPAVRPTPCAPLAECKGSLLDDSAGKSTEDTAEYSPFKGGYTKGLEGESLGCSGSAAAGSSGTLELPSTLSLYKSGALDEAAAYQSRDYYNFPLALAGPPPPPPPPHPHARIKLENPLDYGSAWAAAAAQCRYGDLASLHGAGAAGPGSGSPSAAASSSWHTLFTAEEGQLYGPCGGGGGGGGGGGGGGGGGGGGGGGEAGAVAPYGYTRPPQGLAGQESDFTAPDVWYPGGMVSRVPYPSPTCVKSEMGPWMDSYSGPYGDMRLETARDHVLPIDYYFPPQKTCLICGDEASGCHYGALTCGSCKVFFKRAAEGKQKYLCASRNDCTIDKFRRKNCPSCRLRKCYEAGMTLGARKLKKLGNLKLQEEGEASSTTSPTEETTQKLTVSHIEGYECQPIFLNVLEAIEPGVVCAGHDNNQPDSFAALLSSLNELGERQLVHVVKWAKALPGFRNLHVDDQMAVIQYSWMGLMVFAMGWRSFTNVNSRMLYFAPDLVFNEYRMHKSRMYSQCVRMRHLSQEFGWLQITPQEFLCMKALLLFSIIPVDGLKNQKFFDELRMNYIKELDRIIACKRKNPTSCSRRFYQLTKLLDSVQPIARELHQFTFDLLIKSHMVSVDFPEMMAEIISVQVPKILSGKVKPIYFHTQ
Sequence of Ratio of Nucleoli Translocation and Cytoplasm, AR (gene 367) (P10275 whole entry, looked up): as above

For the compound `COCCOCCC[Si](C)(O[Si](C)(C)C)O[Si](C)(C)C`, the result in test [1], in test [3] and in [4] was inactive. Further, the half-maximal activity concentration (AC50) in [2] was 88.8 µM (active).

Take `C[C@]12CC[C@H]3C(=CCc4cc(O)ccc43)[C@@H]1CCC2=O`: the compound was called inactive in test [5], in test [2], in test [4] and in test [6]. Further, the AC50 in test [1] is 0.234 µM (active); in test [3], 3.04 µM (active).

`CSc1ccc(Cl)cc1`: the outcome in test [6] was inactive.

With `CC(=O)CCC(C)C`, the result in test [6] was inactive.

For `CCN=C1C=CC(=C(c2ccc(N(CC)CC)cc2)c2ccc(N(CC)CC)cc2)c2ccccc21`, the half-maximal activity concentration (AC50) was 1.4 µM (active) in test [1], 4.7 µM (active) in test [3], 559 nM (active) in test [7] and 559 nM (active) in [8]. Further, the result in test [4] and in test [6] was inactive.

On to `CCOC(=O)C1CC(=O)C(=C(O)C2CC2)C(=O)C1` (stereo not given), for which the result in [6] was inactive.

On to `CCCCCCCC/C=C\CCCCCCCC(=O)N(C)CC(=O)O`, for which, in test [9], the AC50 is 95.4 µM (active). For the same compound, the result in [6] was inactive.

In the case of `C=CC(=O)OCC(F)(F)C(F)(F)C(F)(F)C(F)(F)C(F)(F)C(F)(F)C(F)(F)C(F)F`, the AC50 in test [9] was 8.44 µM (active).

As for `CCCCCCCCCCCCCCCCC`, in test [6], the result was inactive.

Take `CN(N=O)C(=O)N[C@@H]1[C@@H](O)[C@H](O)[C@@H](CO)O[C@@H]1O`: the outcome in test [6] was inactive.

In the case of `Cc1cccc(C)n1`, the compound was called inactive in [1], in [2], in test [4] and in test [6].

On to `O=S(=O)(O)c1ccc(Cl)cc1`, for which the result in test [6] was inactive.

For the compound `Cc1cnccn1`, in test [6], the outcome was inactive.

For the compound `CCCCCCCCCCCCC[N+](C)(C)Cc1ccccc1`, the half-maximal activity concentration (AC50) in test [9] is 38.7 µM (active); in [1], 13.7 µM (active); in [3] it was 13.7 µM (active). In addition, the compound was classed as inactive in test [2], in [4] and in test [6].

Consider `Brc1ccccn1`, for which, in test [6], the outcome was inactive.

On to `C=C(C)C(=O)OCC(F)(F)C(F)(F)C(F)(F)C(F)F`, for which the half-maximal activity concentration (AC50) in [9] is 25.5 µM (active).

As for `CCCCCCCC/C=C\CCCCCCCC(=O)OCC(O)CO` (stereo not given), the compound was called inactive in test [1], in test [2], in test [3] and in test [4].

Consider `CCC(Cc1c(I)cc(I)c(N)c1I)C(=O)O` (stereo not given), for which the outcome in [6] was inactive.

On to `O=C1C=CC(=O)N1c1ccccc1`, for which the AC50 is 5.44 µM (active) in test [1] and 5.34 µM (active) in [3]. In addition, the compound was classed as inactive in test [2] and in test [4].

For the compound `Cc1cc(=O)[nH]c(C(C)C)n1`, the result in test [6] was inactive.

As for `CN(C)C(C)(C)CO`, the result in test [6] was inactive.

Take `CSc1ccc(O)cc1C`: in test [6], the result was inactive.
